Shiga toxin inh = blocks Shiga toxin action in Vero cells. actives 9.2% (n = 290,000). inhibition, % at 38.7 µM. Vero cells, Shiga toxin protein synthesis inhibition reporter; in the data active = inhibition mostly above about 28%, no sharp cut-off; inactive = mostly below about 43%
Pf growth 48h = inhibits P. falciparum growth in the first generation, 48 h. actives 5.9% (n = 310,000). Potency, µM (highest dose often 28.7 µM), usual class: inhibitors. P. falciparum luciferase growth in erythrocytes, 48 h
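First compound was added to culture medium, then infected red cells at 0.1% parasitemia and 2% hematocrit (final). After incubation at 37 C under 5% CO2, luciferase detection reagent was dispensed and light output recorded.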
AMA1 RON2 block = AMA1-RON2 (P. falciparum) interaction inhibition. actives 0.2% (n = 360,000). AID 720542. Potency, µM (doses to about 58.2 µM), usual class: inhibitors. AlphaScreen AMA1-biotinylated RON2 peptide binding; note: nearly all actives have a fitted effect of over 45% in size
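AMA1 (3D7) with his tag at 25 nM final met compounds first, then biotinylated RON2 peptide at 25 nM; detection used donor plus acceptor beads, 10 µg/mL apiece, read by AlphaScreen after 30 min at room temperature.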
Pf growth 96h = P. falciparum growth inhibition at 96 hours; Potency, µM (series often up to 28.7 µM), usual class: inhibitors; actives 6.9% (n = 320,000); P. falciparum luciferase reporter growth, 96 h; AID 504834
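Delayed-death screen, second-generation endpoint: infected erythrocytes, 2% hematocrit, 0.05% parasitemia final; 96 hours at 37 C, 5% CO2; luciferase detection reagent; luminescence decrease equals reduced growth.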
SARS PLpro yeast = inhibitors of SARS-CoV papain-like protease in yeast; Potency, µM (doses to about 32.9 µM), usual class: activators; actives 0.19% (n = 330,000); S. cerevisiae expressing SARS-CoV PLpro, growth rescue; calls by dose curve; note: nearly all actives have a fitted effect of over 55% in size
CHX counter = counter-screen for Shiga toxin inhibitors: cycloheximide protein synthesis inhibition; actives 12% (n = 300,000); cell reporter, cycloheximide protein synthesis inhibition counterscreen; max response, %; in the data active = max response mostly above about 13%, no sharp cut-off; inactive = mostly below about 14%; note: read at 38.3 µM for the half of the compounds with a filed dose
Numbers stand for hits; . = inactive; ? = inconclusive; / = no result shown; [ ] = remark or other dose. Rows were chosen to be rich in hits. Some 19% of all compounds tested hit in one or more screens of this group. Unless noted, calls come from the whole dose curve; as a rule, active = well fitted curve in the direction sought with a large enough effect; inconclusive = small, poorly fitted or top-dose-only effect, or another doubt; inactive = no such curve, though single readings can be large; an effect the other way counts as inactive or inconclusive.

SMILES | Shiga toxin inh | Pf growth 48h | AMA1 RON2 block | Pf growth 96h | SARS PLpro yeast | CHX counter
CC(Sc1nc(-c2ccccc2)cc(C(F)(F)F)n1)C(=O)Nc1sc2c(c1C#N)CCC2 (stereo not drawn) | . | . | . | ? | . | .
Clc1ccc2nc(-c3cccc(SC4CCCCC4)c3)c(NCc3ccccc3)n2c1 | / | 4.1µM | . | 3.7µM | . | /
Cc1cccc(NC(=O)COc2ccc(/C=N\n3cnnc3)cc2)c1 | . | . | . | ? | . | .
CCN(CC)c1ccc(/C=N/NC(=O)CC(C)C)cc1 | 47 | . | . | ? | . | 47
Cn1c(N)c(C(=O)CSc2ccccn2)c(=O)n(C)c1=O | 47 | . | . | . | . | .
O=[N+]([O-])c1cc(-c2ccc(/C=N/n3cnnc3)o2)ccc1Cl | . | . | . | ? | . | .
C/C(=C\C(=O)OCCCCCCCCC(=O)O)C[C@@H]1OCC(C[C@H]2O[C@H]2[C@@H](C)[C@H](C)O)[C@@H](O)[C@H]1O (stereo partly drawn) | . | / | / | / | / | .
COc1ccc2c(=O)c(C(=O)NCCc3ccccc3)c[nH]c2c1 | 17.9 | . | . | . | . | 24.9
CC/C(=C(/c1ccccc1)c1ccc(OCCN(C)C)cc1)c1ccccc1 | . | / | / | / | / | .
O=c1c(-c2ccc3c(c2)OCCO3)coc2cc(OC3OC(CO)C(O)C(O)C3O)ccc12 (stereo not drawn) | 54 | . | . | . | . | 40
O=C(O)c1ccc(C=C(c2nc3ccccc3s2)c2nc3ccccc3s2)cc1 | . | . | . | . | . | .
Cc1ccccc1NC(=S)NCc1cccs1 | . | . | . | / | . | .
Cc1c(CC(=O)NCCC(C)C)c(=O)oc2cc3c(cc12)CCC(C)(C)O3 | . | . | . | . | . | .
CC(=O)NC(CCc1ccc(Cl)c(Cl)c1)c1cccc(O)c(=O)c1 (stereo not drawn) | / | / | . | / | / | /
O=[N+]([O-])c1ccc(N2CCNCC2)cc1Sc1nc2ccccc2[nH]1 | . | ? | .[11.6 µM] | ? | . | .
Cc1ccc(CNC(=O)C(=O)NCC2OCCCN2S(=O)(=O)c2ccc(F)cc2)cc1 (stereo not drawn) | . | . | . | . | . | .
CC(=O)c1ccc(S(=O)(=O)N2CCN(C(=O)c3ccc(-n4cncn4)c([N+](=O)[O-])c3)CC2)cc1 | / | . | . | ? | . | /
COc1ccc2ccccc2c1CN1CCN(C(=O)c2ccco2)CC1 | . | 6.6µM | . | . | . | .
Cc1ccc(CN2CCN(Cc3ccccc3C(F)(F)F)CC2)cc1 | . | / | . | . | . | .
COc1ccc(NC(=O)N2CCN(c3nc(-c4cccc(OC)c4)cs3)CC2)cc1 | . | 10µM | . | ? | . | .
CC1CN(S(=O)(=O)c2cccc(C(=O)Nc3ccccc3N3CCOCC3)c2)CC(C)O1 (stereo not drawn) | / | 13µM | . | ? | . | /
Cc1ccc(OCC(=O)c2cc(C)n(Cc3cccs3)c2C)c([N+](=O)[O-])n1 | . | . | . | . | . | 36
CCOC(=O)CSc1nc2cc(C)cc(C)c2cc1C#N | . | . | . | / | . | 14
CC(O)c1cccc(N=Cc2ccc3ccccc3c2O)c1 (stereo not drawn) | . | . | . | . | . | .
COC(=O)CSc1nc(-c2ccccc2)c2c(c1C#N)CCCC2 | . | . | . | / | . | .
SMILES | Shiga toxin inh | Pf growth 48h | AMA1 RON2 block | Pf growth 96h | SARS PLpro yeast | CHX counter
N#CCCn1c(SCC(=O)c2c[nH]c3ccccc23)nc2ccccc21 | . | . | . | ? | . | .
COc1ccc(C2=CSC3=NNC4(CCCCC4)NN23)cc1 | 102 | ? | . | ? | . | 35
c1csc(-c2nc3ccccc3[nH]2)c1 | 65 | . | . | / | . | 36
CCN(CC)c1ccc(/C=N/NC(=O)CNC(=O)c2ccccn2)cc1 | . | . | . | . | . | .
COc1cccc(CCNC(=O)CC2C(=O)NCCN2Cc2ccc(C)o2)c1 (stereo not drawn) | . | . | . | ? | . | .
NC(=O)CSc1ncc(-c2ccccc2)[nH]1 | 79 | . | . | ? | . | 14
CCN(CC)c1ccc(NC(=O)c2ccc(Br)o2)cc1 | . | . | ? | 10µM | . | 43
CCOc1ccc2nc(S(=O)(=O)NC(=O)C3(C)CCN3C(=O)c3cccc(F)c3)sc2c1 (stereo not drawn) | / | / | . | / | / | /
COc1ccc(OCC(=O)Nc2c(C(=O)N(CCN(C)C)Cc3ccco3)oc3ccccc23)cc1 | . | ? | . | 10µM | . | .
CCC(C)c1ccc(NC(=O)C/C(C)=N/NC(=O)c2cnccn2)cc1 (stereo not drawn) | 48 | . | . | ? | . | 24
O=C(Cc1nc2ccccc2[nH]1)c1ccc(Br)cc1 | 76 | ? | . | 1.7µM | . | 28
COCCNC(=O)c1cc(-c2ccc(OC)c(OC)c2)on1 | . | . | . | . | . | 20

Screening data as filed in PubChem.
